From PubChem BioAssay (Tox21) come the findings set out here.

Assay [1] can be described thus: qHTS assay to identify small molecule antagonists of the estrogen receptor alpha (ER-alpha) signaling pathway using the BG1 cell line in the presence of 0.1 nM 17-beta-estradiol - cell viability counter screen (AID 1259241). Note: nearly all actives have a fitted effect of over 40% in size. In a few lines: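 Live-cell protease activity (CellTiter-Fluor fluorescence, 30 min) was read in the same wells after VM7Luc4E2 cells had been exposed to compounds with 0.1 nM 17beta-estradiol for 22 hr at 37C.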
For orientation: Quantitative high-throughput screening tests each substance at several concentrations.

Assay [2] is described as follows: qHTS assay to identify small molecule antagonists of the androgen receptor (AR) signaling pathway using the MDA cell line in the presence of 0.5 nM R1881 - cell viability counter screen (AID 1259242). Note: nearly all actives have a fitted effect of over 45% in size. A digest of the protocol:
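Cells seeded at 3,000/well and allowed 5 hr at 37C, 0% CO2 before compound transfer and R1881 (0.5 nM final) addition; 16 hr later, live-cell protease fluorescence indicated cytotoxicity.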

For assay [3], the target named is Estrogen receptor (Homo sapiens) (UniProt P03372). Kind of assay: qHTS assay to identify small molecule antagonists of the estrogen receptor alpha (ER-alpha) signaling pathway using the BG1 cell line in the presence of 0.1 nM 17-beta-estradiol (AID 1259244). Note: nearly all actives have a fitted effect of over 50% in size. A digest of the protocol: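 Luciferase signal from VM7Luc4E2 ERE-reporter cells, co-dosed with test compound and 0.1 nM final 17beta-estradiol for 22 h, read with ONE-Glo.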

Assay [4] can be described thus: qHTS assay to identify small molecule agonists of the sonic hedgehog signaling (Shh) pathway - cell viability counter screen (AID 1259366). Note: nearly all actives have a fitted effect of over 50% in size. A digest of the protocol:
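CellTiter-Fluor fluorescence read-out, 1 hr at 37C, added after 23hr compound exposure. Cells: 3T3 Gli1-Luc, an NIH/3T3 clone with stably integrated Gli1-Luc reporter, plated 4hr before compound.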

Assay [5] can be described thus: qHTS assay to identify small molecule antagonists of the sonic hedgehog signaling (Shh) pathway (AID 1259369; calls by dose curve; note: nearly all actives have a fitted effect of over 45% in size; note: potency is the fitted concentration of half-maximal effect). A digest of the protocol:
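Read-out is luminescence from a firefly luciferase gene controlled by the Gli1 response element, in 3T3Gli1-Luc cells pre-incubated 4hr then exposed to compounds and conditioned medium for 24hr.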

The nature of assay [6]: qHTS assay to identify small molecule agonists of the androgen receptor (AR) signaling pathway in the presence of an antagonist - cell viability counter screen (AID 1259379).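 Note: MDA-kb2 human breast cancer cells carrying an MMTV luciferase reporter; series mostly up to about 92 µM; nearly all actives have a fitted effect of over 25% in size.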 In a few lines:
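Each compound was tested at 15 concentrations on MDA-kb2 cells in the presence of 3.0uM nilutamide. Viability was measured by CellTiter-Fluor fluorescence after a 16 hr incubation at 37C in a CO2-free atmosphere.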

Assay [7] in a line: qHTS assay to identify small molecule agonists of the estrogen receptor beta (ER-beta) signaling pathway - cell viability counter screen (AID 1259380). Note: nearly all actives have a fitted effect of over 30% in size. A digest of the protocol: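 Compounds dissolved in DMSO were pin-transferred onto ER-beta-UAS-bla HEK293T cells that had settled 6 hr, and exposure ran 16 hr at 37C. Following the reporter read, CellTiter-Glo luminescence after 30 min at room temperature indicated cytotoxicity.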

Assay [8] can be described thus: qHTS assay to identify small molecule antagonists of the estrogen receptor beta (ER-beta) signaling pathway - cell viability counter screen (AID 1259382). Note: series mostly up to about 92 µM; nearly all actives have a fitted effect of over 55% in size. A digest of the protocol:
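CellTiter-Glo ATP luminescence measured after the LiveBLAzer read in the same wells; ER-beta-UAS-bla HEK293T cells, 16 hr compound treatment with 1nM 17-beta-estradiol agonist at 37C, 5% CO2.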

For assay [9], the target named is Estrogen receptor (Homo sapiens) (UniProt P03372). Kind of assay: qHTS assay to identify small molecule agonists of the estrogen receptor alpha (ER-alpha) signaling pathway in the presence of an antagonist (AID 1259383; calls by dose curve; note: top concentration of the series differs between compounds; nearly all actives have a fitted effect of over 15% in size). A digest of the protocol: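 Luminescent ERE-luciferase reporter, VM7Luc4E2 cells (endogenous ER-alpha); 10.0nM ICI-182,780 final; 15-point compound titration; 22hr at 37C; ONE-Glo, 30min RT.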

Assay [10] in a line: qHTS assay to identify small molecule agonists or antagonists of the thyroid stimulating hormone receptor (TSHR) signaling pathway - wild type cell line counter screen (AID 1259384; calls by dose curve). In a few lines:
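Wild-type Hek293 cells, 800/well, 18 h at 37C, then compound with Ro20-1724 for 30 min RT. cAMP by HTRF (cAMP-d2/anti-cAMP cryptate), 1 h RT, fluorescence read. 15 concentrations, triplicates.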

Assay [11] is described as follows: qHTS assay to identify small molecule antagonists of the sonic hedgehog signaling (Shh) pathway - cell viability counter screen (AID 1259367). Note: nearly all actives have a fitted effect of over 55% in size. A digest of the protocol: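 Fluorescence read-out (CellTiter-Fluor, 1 hr at 37C) taken after 23 hr compound treatment of 3T3 Gli1-Luc cells stimulated with conditioned medium. Cells were seeded at 2,000 per well and pre-incubated 4 hr.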

Assay [12] can be described thus: qHTS assay to identify small molecule agonists of the sonic hedgehog signaling (Shh) pathway (AID 1259368; calls by dose curve;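 note: NIH/3T3-derived 3T3Gli1-Luc cells carrying a stable Gli1-driven firefly luciferase reporter; series mostly up to about 92 µM; nearly all actives have a fitted effect of over 15% in size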). A digest of the protocol: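 Following a 24 hr incubation with DMSO-dissolved compounds at 37 C, 5% CO2, Gli1-Luc NIH/3T3-derived cells received luciferase reagent for 30 min at room temperature prior to luminescence measurement.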
Assay [13] concerns the target Estrogen receptor beta (Homo sapiens) (UniProt Q92731). Kind of assay: qHTS assay to identify small molecule agonists of the estrogen receptor beta (ER-beta) signaling pathway (AID 1259377; active = well fitted activation curve with a large enough effect in the signal ratio in the repeat runs, not every such curve was filed as active; the % refers to the signal ratio). In a few lines:
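Beta-lactamase reporter readout: fluorescence of LiveBLAzer B/G FRET substrate after 2 h at room temperature, following 16 h compound treatment of ER-beta-UAS-bla HEK293T cells at 37C in 2% charcoal-stripped FBS medium.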

Assay [14] has the same target. Put plainly: qHTS assay to identify small molecule antagonists of the estrogen receptor beta (ER-beta) signaling pathway (AID 1259378; active = well fitted inhibition curve with a large enough effect in the signal ratio in the repeat runs, not every such curve was filed as active; the % refers to the signal ratio). A digest of the protocol: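 ER-beta-UAS-bla HEK293T cells in 2% charcoal-stripped FBS medium treated with compound plus 1nM final 17-beta-estradiol for 16 hr at 37C. Beta-lactamase reporter read by FRET substrate fluorescence after 2 hours at room temperature.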

Assay [15] deals with Thyrotropin receptor (Homo sapiens) (UniProt P16473). Kind of assay: qHTS assay to identify small molecule antagonists of the thyroid stimulating hormone receptor (TSHR) signaling pathway (AID 1259385; calls by dose curve; note: nearly all actives have a fitted effect of over 20% in size). In a few lines: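 TSHR-HEK293 cells (800/well) plated 18 h, then compounds with Ro20-1724 and TSH at 1.5 ng/mL final, 30 min at room temperature. cAMP quantified by HTRF (cAMP-d2/anti-cAMP-cryptate, 1 h); 15 concentrations in triplicate.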

Assay [16] in a line: qHTS assay to identify small molecule HDAC inhibitors - cell viability counter screen (AID 1259365). Note: series mostly up to about 92 µM; nearly all actives have a fitted effect of over 50% in size. In a few lines: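 HCT-116 (wild type), 1,500 cells/well, overnight 37C/5% CO2; compound in DMSO 2hr; CellTiter-Glo 30min RT; luminescence read.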
Assay [17] is described as follows: qHTS assay to identify small molecule HDAC inhibitors (AID 1259364).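 Note: wild-type HCT-116 cells with endogenous class I/II HDAC activity; top concentration of the series differs between compounds; nearly all actives have a fitted effect of over 45% in size.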 A digest of the protocol: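 HCT-116 wt cells, 1,500/well, overnight attach. Compounds (DMSO) 2 h, 37 °C. HDAC-Glo I/II, 30 min RT. Luminescence.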

Unmarked numbers belong to inactive results. Inconclusive results are not listed. The source made the active and inactive calls. Unless noted, calls come from the whole dose curve; as a rule, active = well fitted curve in the direction sought with a large enough effect in the repeat runs; inconclusive = weak or mixed curves; inactive = no such curve, though single readings can be large; an effect the other way counts as inactive or inconclusive.

Thyrotropin receptor (Homo sapiens), sequence (P16473 whole entry, looked up): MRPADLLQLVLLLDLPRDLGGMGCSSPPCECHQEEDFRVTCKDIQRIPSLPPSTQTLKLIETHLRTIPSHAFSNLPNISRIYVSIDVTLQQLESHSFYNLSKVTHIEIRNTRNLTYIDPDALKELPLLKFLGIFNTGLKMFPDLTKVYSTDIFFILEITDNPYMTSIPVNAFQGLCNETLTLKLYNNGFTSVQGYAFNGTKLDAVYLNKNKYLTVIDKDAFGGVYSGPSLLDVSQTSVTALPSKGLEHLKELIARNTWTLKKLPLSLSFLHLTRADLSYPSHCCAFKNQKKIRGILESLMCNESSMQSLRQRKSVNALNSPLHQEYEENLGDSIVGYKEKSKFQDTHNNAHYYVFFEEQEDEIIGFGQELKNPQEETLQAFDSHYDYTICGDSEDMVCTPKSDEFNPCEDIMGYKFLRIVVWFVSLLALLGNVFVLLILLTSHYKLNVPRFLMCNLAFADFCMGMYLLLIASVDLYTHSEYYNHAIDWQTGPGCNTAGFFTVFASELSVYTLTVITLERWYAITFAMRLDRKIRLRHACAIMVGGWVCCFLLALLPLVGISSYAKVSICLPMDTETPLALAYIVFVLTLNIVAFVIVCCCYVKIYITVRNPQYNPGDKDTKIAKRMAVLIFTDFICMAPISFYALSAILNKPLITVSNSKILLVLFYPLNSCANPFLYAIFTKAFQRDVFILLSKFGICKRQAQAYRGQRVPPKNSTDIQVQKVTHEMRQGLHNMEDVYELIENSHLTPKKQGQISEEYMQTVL
Estrogen receptor beta (Homo sapiens), sequence (Q92731 whole entry, looked up): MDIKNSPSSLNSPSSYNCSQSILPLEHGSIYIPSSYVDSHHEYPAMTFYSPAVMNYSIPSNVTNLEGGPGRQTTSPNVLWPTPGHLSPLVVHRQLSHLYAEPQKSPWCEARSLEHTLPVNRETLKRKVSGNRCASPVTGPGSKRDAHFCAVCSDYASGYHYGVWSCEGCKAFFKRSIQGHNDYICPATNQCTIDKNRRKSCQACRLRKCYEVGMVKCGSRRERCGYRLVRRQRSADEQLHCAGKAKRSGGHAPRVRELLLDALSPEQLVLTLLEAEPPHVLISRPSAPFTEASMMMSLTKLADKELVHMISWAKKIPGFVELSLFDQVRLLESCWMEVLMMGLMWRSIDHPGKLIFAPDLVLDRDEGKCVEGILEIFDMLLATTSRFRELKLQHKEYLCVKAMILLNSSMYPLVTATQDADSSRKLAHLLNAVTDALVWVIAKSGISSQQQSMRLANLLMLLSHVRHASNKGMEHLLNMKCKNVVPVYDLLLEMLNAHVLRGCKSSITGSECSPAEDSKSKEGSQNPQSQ
Estrogen receptor (Homo sapiens), sequence (P03372 whole entry, looked up): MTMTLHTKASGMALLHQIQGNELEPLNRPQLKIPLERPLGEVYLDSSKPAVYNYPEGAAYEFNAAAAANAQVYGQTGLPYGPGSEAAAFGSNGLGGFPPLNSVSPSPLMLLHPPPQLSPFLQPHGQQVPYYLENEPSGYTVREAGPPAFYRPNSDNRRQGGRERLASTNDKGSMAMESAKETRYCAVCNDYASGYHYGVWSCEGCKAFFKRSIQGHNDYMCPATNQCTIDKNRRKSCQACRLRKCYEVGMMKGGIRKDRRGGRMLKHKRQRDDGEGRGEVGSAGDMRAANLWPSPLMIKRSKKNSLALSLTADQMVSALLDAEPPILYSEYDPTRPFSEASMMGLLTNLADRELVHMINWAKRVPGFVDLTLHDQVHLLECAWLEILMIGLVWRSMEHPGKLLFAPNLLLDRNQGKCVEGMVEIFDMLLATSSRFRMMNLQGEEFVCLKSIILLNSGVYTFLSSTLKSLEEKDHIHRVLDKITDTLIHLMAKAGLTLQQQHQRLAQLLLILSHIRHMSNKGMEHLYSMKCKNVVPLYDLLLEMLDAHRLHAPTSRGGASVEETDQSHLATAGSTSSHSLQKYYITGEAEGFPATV

With `COc1ccc(C(=O)c2ccc(C)cc2)c(O)c1`, the Potency entry in assay [1], in assay [2], in [3], in assay [4], in [5] and in assay [6] was “inactive” each time. For the same molecule, the Potency entry in assay [7], in assay [8] and in [9] was “inactive” in each case. Moreover, the molecule was classed as inactive in assay [10].

`CC1(C)C(=O)NC(=O)N1CO`: the Potency result in assay [1], in [2], in assay [3], in [4], in [11] and in assay [12] was “inactive” throughout. For the same molecule, the Potency entry in [5], in [13], in assay [14], in [6], in [8] and in assay [9] was “inactive” each time. Further, the Potency result in assay [15] was “inactive”.

Consider `CC(C)(C(=O)O)c1ccc(C(O)CCCN2CCC(C(O)(c3ccccc3)c3ccccc3)CC2)cc1` (centres undefined), for which the Potency entry in assay [1], in assay [2], in assay [3], in assay [4], in assay [11] and in assay [12] was “inactive” throughout. Also, the Potency result in assay [5], in assay [6], in assay [7], in assay [8], in assay [9] and in assay [15] was “inactive” each time. Moreover, in [16], the molecule was classed as inactive.

For the molecule `CC(=O)c1ccc(Cl)c(Cl)c1Cl`, the Potency entry in assay [1], in assay [2], in [3], in [4], in assay [11] and in assay [12] was “inactive” in each case. In addition, the Potency result in [5], in assay [13], in assay [14], in assay [6], in [7] and in assay [8] was “inactive” in each case. Also, the Potency entry in assay [9] and in assay [15] was “inactive” in each case. In addition, the molecule was called inactive in assay [16] and in [10].

Regarding `CCC(CC)C(=O)O`, the Potency result in assay [1], in assay [2], in assay [3], in [17], in [4] and in assay [11] was “inactive” throughout. Further, the Potency entry in assay [12], in [5], in assay [13], in assay [6], in assay [7] and in assay [8] was “inactive” each time. Also, in [9], the Potency result is “inactive”.

As for `CCCCOC(=O)CC#N`, the Potency entry in [1], in assay [2], in [3], in assay [4], in assay [11] and in assay [12] was “inactive” each time. Moreover, the Potency entry in assay [6], in assay [7], in assay [8], in [9] and in assay [15] was “inactive” each time. Moreover, the outcome in [16] and in assay [10] was inactive. The Potency in assay [5] is 32.1 µM (active).

Take `C=CCCC`: the Potency entry in assay [1], in assay [2], in assay [3], in assay [4], in [11] and in assay [12] was “inactive” throughout. Also, the Potency entry in assay [5], in assay [13], in assay [14], in assay [6], in assay [7] and in assay [8] was “inactive” in each case. In addition, in assay [9], the Potency entry was “inactive”. In assay [16], the molecule was called inactive.

As for `COc1cccc([C@H](O)C2CCN(CCc3ccc(F)cc3)CC2)c1OC`, the Potency entry in assay [1], in assay [2], in assay [3], in assay [17], in assay [4] and in assay [11] was “inactive” in each case. Moreover, the Potency result in assay [12], in assay [13], in [14], in assay [8], in assay [9] and in assay [15] was “inactive” each time. Besides, the Potency in assay [5] is 54.5 µM (active).

Consider `Nc1ccc(-c2ccc(F)cc2)cc1`, for which the Potency entry in [1], in assay [2], in assay [3], in assay [11], in assay [12] and in [5] was “inactive” in each case. The Potency result in assay [6], in [7], in [8], in assay [9] and in assay [15] was “inactive” each time. Further, the outcome in assay [16] and in assay [10] was inactive.
